Source: PubChem BioAssay (EPA / NIEHS)
Inconclusive results are not listed. Calls of active or inactive are those of the source. Rule for the calls, unless noted: active = hit-call score of the fitted dose curve at least 0.9, where 1 is the maximum; inconclusive = response in the unintended direction; inactive = score below 0.9.

Columns and labels:
[1] = Tanguay_ZF_120hpf_TR_legacy: (Legacy) Oregon State University Tanguay Lab 120 Hour Post-fertilization zebrafish Assay for Touch Response (AID 2283667)
In short: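 Tropical 5D wild-type zebrafish embryos statically exposed to 120 hpf at 28°C, sealed and dark-covered, 0.64% DMSO final; touch response scored as present/absent by brightfield microscopy at 120 hpf. Trimethyltin chloride 5 uM positive control; dead embryos not scored.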

[2] = CCTE_Padilla_ZF_144hpf_TERATOSCORE: (Legacy) CCTE's 144 Hour Post-fertilization zebrafish Assay Teratoscore, Padilla Lab (AID 2283679; active = hit-call score of the fitted dose curve at least 0.9, where 1 is the maximum; inactive = score below 0.9;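 for AC50: zebrafish embryos with chorions exposed by immersion from 6-8 hpf to 5 dpf with daily renewal; teratogenicity score from eye scoring of death hatching and malformations at 144 hpf; higher score means more developmental defects relative to DMSO baseline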)
In short: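 Larvae scored by eye at 144 hpf for death, hatching and malformations after a day in clean Hanks'. Before that, daily-renewed exposure at 80 uM (0.4% DMSO, 26C) from roughly 6-8 hpf through 5 dpf, 4 embryos per chemical.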

[3] = Tanguay_ZF_120hpf_ActivityScore_legacy: (Legacy) Oregon State University Tanguay Lab 120 Hour Post-fertilization zebrafish Assay Score for Activity (AID 2283742);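 for AC50: dechorionated Tropical 5D wild-type zebrafish embryos held singly per well; static exposure from 6 hpf until 120 hpf at 28 °C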
In short: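 Dechorionated Tropical 5D embryos, one per well from 6 hpf, statically exposed to 120 hpf at 28 °C in 0.64% DMSO. Mortality and malformations scored binary by brightfield microscopy; activity score combines 18 endpoints, fitted positively versus DMSO.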

[4] = system: Thyroperoxidase (TPO), gene 54314; test: CCTE_Simmons_AUR_rTPO: CCTE's Amplex UltraRed Assay for Thyroperoxidase (TPO) Inhibition, Simmons Lab (AID 2283662);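 note: potency for loss of signal meaning inhibition of peroxidase activity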
In short: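 Endpoint is decreased Amplex UltraRed fluorescence after a 30-min, 37C reaction of rat thyroid microsomes with 300 uM H2O2. Eight test concentrations (5 nM–87.5 uM final) in 0.5% DMSO, three biological replicates each.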

[5] = system: Thyroperoxidase (TPO), gene 445522; test: CCTE_Simmons_GUA_TPO: CCTE's Guaiacol Assay for Thyroperoxidase (TPO) Inhibition, Simmons Lab (AID 2283750)
In short: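 Porcine thyroid microsomes (25 ug) in 200mM potassium phosphate, preincubated 30 s at 37C with compound (8 concentrations, 5 nM–87.5 uM) and 35mM guaiacol; 1mM H2O2 starts reaction. Absorbance change at 450nm over first 80 s; loss of signal versus DMSO, three replicates.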

[6] = target: Luciferin 4-monooxygenase (Photinus pyralis) (UniProt P08659); test: CCTE_Simmons_QuantiLum_inhib_2: CCTE's Firefly Luciferase Inhibition Assay, Simmons Lab (AID 2283767)
In short: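 Recombinant firefly luciferase (5 ng/well, 200 mM potassium phosphate with 1 mg/ml BSA) was exposed to 8 concentrations from 5 nM to 87.5 uM (final, 0.5% DMSO) for 30 min at 37C in the dark. Loss of luminescence versus DMSO was read after injecting D-luciferin/ATP-analogue reagent.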

[7] = CEETOX_H295R_MTT_cell_viability: Viability Assessment in the CeeTox HT-H295R MTT Assay (AID 2283718; active = hit-call score of the fitted dose curve at least 0.9, where 1 is the maximum; inactive = score below 0.9)
In short: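 Human H295R adrenal cells, prestimulated 48 h with 10 uM forskolin, were exposed 48 h to chemicals in 0.1% DMSO. Viability was measured in the same wells by MTT (0.5 mg/ml, 4 h, 37 C), absorbance 570/650 nm, as percent of controls.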

[8] = STM_H9_OrnithineISnorm_perc: Stemina devTOX quickPredict H9 human embryonic stem cell (hESC)-based Assay for Ornithine (ORN) Metabolite Biomarker, Normalized (AID 2283712; active = hit-call score of the fitted dose curve at least 0.9, where 1 is the maximum; inactive = score below 0.9;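 note: ornithine released into spent medium during last day measured by mass spectrometry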)
In short: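 Undifferentiated pluripotent H9 hESCs were exposed to compound for 72h, with media and compound replaced every 24h. Ornithine in final 24-h conditioned media was measured by UPLC-HRMS, normalized to 13C-labeled spike-in standard and to median 0.1% DMSO control.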

[9] = ArunA_CellTiter_hNC: Viability Assessment in the ArunA Biomedical's Oris Neural Crest (hNC) Cell Migration Assay (AID 2283752)
In short: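 Human H9-derived neural crest stem cells were plated at 60,000 per well on Matrigel in growth medium with LIF and bFGF, incubated 16 h at 37C, then exposed to chemical for 72 h. Viability was read with CellTiter Aqueous One as loss of signal versus DMSO.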

[10] = ArunA_CellTiter_hNP: Viability Assessment in the ArunA Biomedical's Oris Neural Crest (hNC) Cell Migration Assay (AID 2283753)
In short: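 H9-derived hNP1 neuroprogenitors, 60,000/well on Matrigel, cultured 16 h, then 72 h chemical exposure in test medium. Cell titer via CellTiter Aqueous One; positive-direction fit vs DMSO.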

[11] = ArunA_Migration_hNC: ArunA Biomedical's Oris Neural Crest (hNC) Cell Migration Assay (AID 2283755)
In short: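 Human H9-derived neural crest stem cells, 60,000/well on Matrigel, 16 h at 37C, then 72 h chemical exposure after seeding-stopper removal. Migration into detection zone read as calcein-AM fluorescence (ex494/em517), relative to DMSO.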

[12] = ArunA_NOG_NucleusCount: ArunA Biomedical's Neurite Outgrowth (NOG) Assay for Nucleus Count (AID 2283756)
In short: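 Human H9-derived differentiated neurons were exposed for 48 h right after seeding. Hoechst-stained nuclei gated by size and intensity were counted by automated high-content imaging as viable neurons. Loss of signal vs DMSO.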

[13] = ArunA_NOG_NeuritesPerNeuron: ArunA Biomedical's Neurite Outgrowth (NOG) Assay for Neurites Per Neuron (AID 2283758)
In short: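 Differentiated human H9-derived neurons exposed to chemicals for 48 h from seeding, then stained with Hoechst and βIII-tubulin/DyLight 488. Automated imaging counted neurites (processes >10 um) per valid neuron; loss of signal versus DMSO scored.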

[14] = ArunA_NOG_BranchPointsPerNeurite: ArunA Biomedical's Neurite Outgrowth (NOG) Assay for Branch Points Per Neurite (AID 2283759)
In short: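 Automated image analysis traced neurites (processes >10 um) from valid cell bodies after Hoechst and βIII-tubulin staining. hNN cells from H9 embryonic stem cells, 48 h exposure. Fitted bidirectionally against DMSO.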

[15] = ArunA_Migration_hNP: ArunA Biomedical's Oris Neuroprogenitor (hNP) Cell Migration Assay (AID 2283754)
In short: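 Human H9-derived hNP1 neuroprogenitors on Matrigel with LIF/bFGF, plated around seeding stoppers for 16 h at 37C; stoppers removed at start of 72 h chemical exposure. Calcein-AM staining, fluorescence 494/517 nm in detection zone; loss-of-signal vs DMSO; cytochalasin D control.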

Sequence of Luciferin 4-monooxygenase (Photinus pyralis) (P08659 whole entry, looked up): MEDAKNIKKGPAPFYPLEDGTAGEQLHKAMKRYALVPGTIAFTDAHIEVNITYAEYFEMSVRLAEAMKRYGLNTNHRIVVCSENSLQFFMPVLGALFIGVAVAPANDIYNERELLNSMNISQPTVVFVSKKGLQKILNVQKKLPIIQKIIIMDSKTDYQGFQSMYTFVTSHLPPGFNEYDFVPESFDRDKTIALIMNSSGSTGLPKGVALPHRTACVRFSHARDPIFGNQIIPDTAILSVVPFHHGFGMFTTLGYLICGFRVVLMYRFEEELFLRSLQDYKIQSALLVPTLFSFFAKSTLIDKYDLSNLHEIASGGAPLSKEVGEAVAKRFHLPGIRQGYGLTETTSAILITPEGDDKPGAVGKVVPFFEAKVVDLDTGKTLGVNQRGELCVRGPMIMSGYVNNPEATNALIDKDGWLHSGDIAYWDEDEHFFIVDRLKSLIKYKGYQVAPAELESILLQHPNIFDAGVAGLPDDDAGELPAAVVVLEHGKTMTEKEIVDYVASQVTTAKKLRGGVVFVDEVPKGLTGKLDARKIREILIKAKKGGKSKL

CCOC(=O)C(C)(C)Oc1ccc(Cl)cc1
outcome [1]: inactive
AC50 [2]: 2.86 µM (active)
AC50 [3]: 37.7 µM (active)

Cc1ccc(N(C)C)cc1
AC50 [4]: 11.3 µM (active)
outcome [3]: inactive
AC50 [5]: 95.1 µM (active)
outcome [6]: inactive

NCCO
outcome [1]: inactive
outcome [3]: inactive

Cc1nc(C)nc(N2C[C@@H](C)N(c3ccnc([C@@H](C)O)n3)[C@@H](C)C2)n1
outcome [1]: inactive
AC50 [2]: 30.3 µM (active)
outcome [7]: inactive
outcome [3]: inactive

CC(CO)OC(C)CO (stereo unspecified) (tested in a mixture with another compound)
outcome [1]: inactive
outcome [8]: inactive
outcome [3]: inactive

Cc1nc(-c2ccc3c(c2)CCN(CCC2CCC(NC(=O)/C=C/c4ccc(F)cc4)CC2)CC3)no1 (stereo unspecified)
outcome [1]: inactive
outcome [8]: inactive
outcome [7]: inactive
outcome [3]: inactive

Cc1cccc(Nc2cc(Cl)nc(SCC(=O)O)n2)c1C
outcome [1]: inactive
outcome [8]: inactive
outcome [7]: inactive
outcome [3]: inactive

FC(F)(F)C(F)(F)C(F)(F)C(F)(F)C(F)(F)C(F)(F)CCI
outcome [1]: inactive
AC50 [2]: 31.3 µM (active)
outcome [3]: inactive

OC[C@@H](O)[C@@H](O)[C@H](O)[C@H](O)CO
outcome [1]: inactive
outcome [8]: inactive
outcome [3]: inactive
outcome [9]: inactive
AC50 [10]: 80.6 µM (active)
outcome [11]: inactive
AC50 [12]: 50 µM (active)
outcome [13]: inactive
AC50 [14]: 9.92 µM (active)

CCCCCCC(=O)OCC
outcome [3]: inactive

Cc1ccccc1Cl
outcome [1]: inactive
outcome [3]: inactive

O=[N+]([O-])C(CO)(CO)CO
outcome [1]: inactive
outcome [3]: inactive

CCCCOC(=O)CCCCCCCCC(=O)OCCCC
outcome [1]: inactive
outcome [3]: inactive

CCCCCCCC=O
outcome [1]: inactive
outcome [3]: inactive

CCc1c(C(=O)NN2CCCCC2)nn(-c2ccc(Cl)cc2Cl)c1-c1ccc(Br)cc1
AC50 [2]: 0.533 µM (active)
AC50 [3]: 39.9 µM (active)

CCCCCCCCCCCCCO
outcome [1]: inactive
outcome [3]: inactive

NCC1(Cc2noc(=O)[nH]2)CCCCC1
outcome [1]: inactive
outcome [3]: inactive

CC1(C)NC(=O)NC1=O
outcome [2]: inactive
outcome [3]: inactive

COc1cc(-c2nc(NC(=O)c3cc4cc(C)cc(C)c4n3CC(=O)O)sc2CCC2CCCCC2)c(OC)cc1Cl
outcome [1]: inactive
outcome [3]: inactive

CC(=O)C(C)=CC1C(C)=CCCC1(C)C (stereo unspecified)
outcome [2]: inactive
outcome [3]: inactive

CC(=O)Oc1ccccc1C(=O)O
outcome [3]: inactive

CCCCCCCCCCCCCCCC
outcome [1]: inactive
outcome [3]: inactive

Cc1ccc(C(C)C)c(O)c1
outcome [1]: inactive
outcome [3]: inactive

CCCCCCOCCO
outcome [3]: inactive

O=C(O)CCCCC(=O)O
outcome [1]: inactive
outcome [3]: inactive

NS(=O)(=O)c1cc2c(cc1Cl)NCNS2(=O)=O
outcome [3]: inactive

O=C(N[C@@H](Cc1ccccc1)[C@@H](O)C(=O)N1C[C@@H](O)[C@@H](O)C1)c1cc2cc(Cl)ccc2[nH]1
outcome [1]: inactive
outcome [3]: inactive

COCCOC[C@H](CC1(C(=O)NC2CCC(C(=O)O)CC2)CCCC1)C(=O)Oc1ccc2c(c1)CCC2 (stereo partly specified)
outcome [1]: inactive
outcome [3]: inactive

CNCc1cc(F)ccc1Oc1ccc(Cl)c(Cl)c1
AC50 [2]: 15.7 µM (active)
outcome [3]: inactive

CCOC(=O)CCC(=O)OCC
outcome [3]: inactive

CC(=O)OCCOCCOCCOC(C)=O
outcome [1]: inactive
outcome [3]: inactive

CC(C)c1ccc(C(=O)N=C(N)N)cc1S(C)(=O)=O
outcome [1]: inactive
outcome [3]: inactive

COc1ccc2c(c1)c(CC(=O)O)c(C)n2C(=O)c1ccc(Cl)cc1
AC50 [2]: 61.7 µM (active)
AC50 [8]: 82.5 µM (active)
outcome [7]: inactive

Nc1ccc2c(c1)C(=O)c1ccccc1C2=O
outcome [7]: inactive
outcome [3]: inactive

Cc1ccc2ncccc2c1
outcome [1]: inactive
outcome [3]: inactive

CCCCCCCCCCCCCCCCCC(=O)O
outcome [1]: inactive
outcome [3]: inactive

CCCCc1ccc2c(n1)[C@@H](c1ccc(OC)cc1C[C@H](C)C(=O)O)[C@H](C(=O)O)[C@H]2c1ccc2c(c1)OCO2
outcome [8]: inactive
outcome [3]: inactive
outcome [9]: inactive
outcome [10]: inactive
outcome [15]: inactive
outcome [11]: inactive
outcome [12]: inactive
outcome [14]: inactive

CCCCCCCCCCCC(=O)OC
outcome [1]: inactive
outcome [3]: inactive
